Screening results from PubChem BioAssay.
In the library only some 2.4% were active in any assay of this set; here they are far more common.
D2 antagonist: antagonizes the human D2 dopamine receptor; inhibition, % at 10 µM; AID 485344; HEK293 TREx D2 cells, calcium flux, dopamine EC80; 2% of 340,000 active; P14416; in the data active means inhibition above about 30%; inactive means below that, where a call was filed; further: 0% is about no effect
Target sequence (P14416 whole entry, looked up): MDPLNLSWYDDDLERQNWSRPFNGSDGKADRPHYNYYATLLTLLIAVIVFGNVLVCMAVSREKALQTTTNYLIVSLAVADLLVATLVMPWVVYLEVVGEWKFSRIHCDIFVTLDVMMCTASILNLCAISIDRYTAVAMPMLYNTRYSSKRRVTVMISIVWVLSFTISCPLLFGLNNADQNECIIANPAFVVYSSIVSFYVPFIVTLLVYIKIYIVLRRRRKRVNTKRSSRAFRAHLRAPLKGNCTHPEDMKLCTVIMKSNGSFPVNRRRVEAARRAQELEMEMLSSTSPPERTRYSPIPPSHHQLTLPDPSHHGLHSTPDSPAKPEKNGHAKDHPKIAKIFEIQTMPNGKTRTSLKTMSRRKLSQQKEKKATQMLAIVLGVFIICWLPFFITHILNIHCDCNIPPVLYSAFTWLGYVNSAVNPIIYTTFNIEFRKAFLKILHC
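HEK293 T-REx D2 cells, tet-induced, calcium dye no-wash. Cpd pintool add, 180 s kinetic, then EC80 DA, 180 s kinetic. Ca flux read.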
D2 PAM-1: D2 dopamine receptor (human) potentiation; P14416; HEK293 T-REx D2, calcium flux, EC20 dopamine potentiation; potentiation, % at 10 µM; 0.34% of 340,000 active; AID 485347;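 active means potentiation over 3 SD above the plate norm, cut at about 30% in these data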; further: 0% is about no effect
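Primary screen. Calcium kinetics in induced HEK293 T-REx D2 cells: compound pre-addition 180 s, EC20 dopamine, 180 s more.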
D2 ag-1: activates the human D2 dopamine receptor. P14416. HEK293 T-REx D2 cells, calcium flux agonist mode. activation, % at 2 µM. 0.53% of 340,000 active. AID 485358;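 active means activation over 3 SD above normal in the single-dose calcium agonist read, cut at about 30% in these data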; further: 0% is about no effect
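Calcium-flux readout, 1 cycle/sec over 180 s following compound pin transfer, in inducible HEK293 Trex D2 cells (force-coupled); dopamine controls included. Positive calcium responses during this window marked compounds as potential agonists.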
D2 PAM-2: potentiates the human D2 dopamine receptor allosterically; P14416; DiscoveRx D2 beta-arrestin cells, luminescence, 90 min; 100% = 57 uM dopamine signal; potentiation, % (test concentration not listed); 0.23% of 360,000 active; AID 624464; in the data active means potentiation above about 50%; inconclusive means mostly about 30% to 49%
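PathHunter beta-arrestin assay in DiscoveRx D2 cells. Compounds were added with an EC20 of dopamine (50 nM final) for 90 min at 37 deg C. Luminescence was read 1 h after detection reagent, with 57 uM dopamine as the EC100 control.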
D2 ag-2: activates the human D2 dopamine receptor; DiscoveRx PathHunter D2 beta-arrestin, luminescence, 90 min; 100% = 57 uM dopamine signal; activation, % (test concentration not listed); 0.084% of 360,000 active; AID 624465; in the data active means activation above about 40%; inconclusive means between about 15% and that limit
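Agonist mode: compounds alone added to overnight-plated D2 PathHunter cells for 90 min at 37 C, with 57 uM final dopamine (EC100) defining full response. Beta-arrestin recruitment detected by chemiluminescent reagent, read after 1 h at ambient temperature.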
* hit, by the source's call; ? = inconclusive; / = not tested or not shown.

SMILES | D2 antagonist | D2 PAM-1 | D2 ag-1 | D2 PAM-2 | D2 ag-2
COc1ccc(OC)c(NC(=O)Cn2cc(C(=O)c3ccccc3F)c3ccccc32)c1 | / | -5.7 | 0.1 | / | /
CC(C)N1CCOC(c2ccc(O)c(O)c2)C1 (stereo not drawn) | / | / | / | 59.7* | 83.0*
CCOC(=O)C(NC(=O)CC)(Nc1ccc(C(O)(C(=O)OCC)C(F)(F)F)cc1C)C(F)(F)F (stereo not drawn) | 34.2* | 15.2 | -0.6 | 0.4 | -4.1
Cc1cc(O)c(CN2CC=C(c3ccccc3)CC2)cc1C(C)C | 74.6* | -25.7 | 0.5 | -16.2 | -3.4
Cc1cccc(Cn2cccc(C(=O)Nc3nnc(C)s3)c2=O)c1 | / | 2.7 | -1.5 | / | /
Cc1ccc(CN2C3CCCC2CC(NC(=O)Nc2cccc(F)c2)C3)cc1 (stereo not drawn) | 75.0* | -28.4 | 1.1 | -26.1 | -2.3
CCC(C)NC(=O)CCC(=O)OC1O[C@H]2OC3(C)CC[C@H]4[C@H](C)CCC(C1C)C24OO3 (stereo partly drawn) | -30.9 | 7.3 | -0.2 | 24.4 | 57.5*
CC(C)N1CCN(c2ccc(O)cc2)CC1 | 14.7 | -27.4 | 1.1 | -11.4 | 9.6
Cc1nn(CC(C)C)c(Cl)c1C(=O)NC1CCCCC1 | 30.2* | 2.5 | 0.2 | 22.1 | -3.4
CCCCOc1ccc(CCN)cc1Cl | 41.8* | 3.1 | 2.9 | -20.3 | -5.7
CC(C)OP(=O)(OC(C)C)C(O)c1ccc(Br)cc1 (stereo not drawn) | 0.0 | -4.1 | -0.6 | 103.7* | 11.6
CCn1cc(C=C2C(=O)NC(=O)NC2=O)c2ccccc21 | 37.9* | -1.3 | 1.1 | 3.4 | -2.5
COc1ccc(-c2nc(CN3C(=O)CN=C(c4ccccc4)c4ccccc43)c(C)o2)cc1OC | / | 1.5 | -1.8 | / | /
CCC1(C)OC(c2ccccc2)=C/C(=C/C=C2C(=O)NC(=O)NC2=O)O1 (stereo not drawn) | 43.3* | -9.1 | 14.9 | -15.4 | 0.4
COc1ccc(C)cc1NC(=O)c1cccn(Cc2cccc([N+](=O)[O-])c2)c1=O | / | -9.8 | / | / | /
CC1CCCN(c2ccc(C(=O)N3CCC4(CC3)OCCO4)cc2[N+](=O)[O-])C1 (stereo not drawn) | -4.3 | 5.9 | 2.6 | -6.0 | -0.5
COc1cccc(CNCCc2c[nH]c3ccccc23)c1 | 46.3* | -20.9 | 1.8 | -23.3 | 3.4
Cc1cc(C)cc(N2C(=O)NC(=O)/C(=C\c3cccn3-c3ccc(Cl)cc3)C2=O)c1 | 37.8* | 8.8 | -0.4 | -7.4 | 0.6
OC(CN1CCC(c2c[nH]c3ccccc23)CC1)C(F)(F)F (stereo not drawn) | 77.0* | -15.4 | 0.4 | -9.9 | -5.3
COc1ccccc1N1CCN(Cc2ccc(Br)cc2)CC1 | 93.7* | -20.9 | 0.1 | -66.3 | -2.7
CCOC(=O)C(NC(=O)CCl)(Nc1ccc(C(O)(C(=O)OCC)C(F)(F)F)cc1)C(F)(F)F (stereo not drawn) | -1.3 | 2.9 | 0.3 | -8.2 | -2.9
CC(C)[C@@]1(NC(=O)[C@@H]2C=C3c4cccc5[nH]cc(c45)C[C@H]3N(C)C2)O[C@@]2(O)[C@@H]3CCCN3C(=O)[C@H](Cc3ccccc3)N2C1=O | 80.2* | -28.7 | 64.3* | / | /
CNCCc1ccc(O)c(O)c1 | / | / | / | 66.4* | 76.5*
COc1ccccc1N1CCN(Cc2ccccc2F)CC1 | 80.6* | -27.0 | 6.2 | 5.0 | -0.8
Cc1cccc(NC(=O)Cn2cc(C(=O)c3ccccc3)c3ccccc32)c1C | / | -4.1 | 0.6 | / | /
SMILES | D2 antagonist | D2 PAM-1 | D2 ag-1 | D2 PAM-2 | D2 ag-2
CCOc1ccc(CN(CCc2ccc3c(c2)OCO3)Cc2ccc(CC)cc2)cc1 | / | 0.2 | 3.9 | / | /
COc1ccc2[nH]cc(CCNCc3cccnc3)c2c1 | -7.7 | -12.5 | 0.0 | -1.2 | 3.1
O=c1cc(CN2CC=C(c3ccccc3)CC2)c2c(ccc3ccccc32)o1 | -0.5 | -4.9 | 19.6 | -13.3 | 0.7
Cc1ccc(NC(=O)CN2C(=O)CN=C(c3ccccc3)c3ccccc32)c(C)c1 | / | -4.7 | 0.4 | / | /
Nc1c(C(=O)Nc2ccc(Cl)c(C(F)(F)F)c2)sc2nc3c(cc12)N1CCC3CC1 | / | -1.9 | -0.5 | / | /
CC(C)Cc1nc2cccnc2n1C1CCNCC1 | / | 11.8 | 0.1 | / | /
COc1ccc(-n2c(/C=C\c3ccccc3F)nc3ccccc3c2=O)cc1OC | / | -7.2 | -0.3 | / | /
O=C(NC(Oc1ccccc1)C(Cl)(Cl)Cl)c1ccccc1 (stereo not drawn) | 15.8 | -4.2 | -0.6 | -3.7 | -1.5
COc1ccccc1N1CCN(CCc2ccccc2)CC1 | 73.5* | -32.5 | 0.6 | -6.7 | 0.0
C[C@H](NC(=O)CCC(=O)N1C[C@H]2C[C@H](C1)c1cccc(=O)n1C2)c1ccccc1 | 16.9 | -6.2 | 0.3 | 4.8 | 1.9
COc1ccccc1N1CCN(Cc2ccccc2Cl)CC1 | 79.3* | -20.9 | 3.9 | -14.0 | -1.8
O=C1CC(c2cccnc2)=NN1c1ccc(Cl)cc1Cl | 3.5 | 5.6 | -0.1 | -11.6 | -2.3
Nc1c(Br)cc2c3c(cccc13)-c1ccccc1-2 | / | / | / | 59.5* | 7.3
N#Cc1cc2c(nc1SCC(=O)Nc1ccc(C(F)(F)F)cc1)C1CCN2CC1 | / | -6.7 | / | / | /
CCN(CC)CCSc1nc2ccccc2c(=O)n1-c1ccc(Cl)cc1 | / | -0.2 | -4.1 | / | /
CC(=O)c1ccc(OC(NC(=O)c2ccco2)C(Cl)(Cl)Cl)cc1 (stereo not drawn) | 5.8 | 32.0* | -0.6 | -0.7 | -0.7
COc1ccc(-c2nc(CN3C(=O)CN=C(c4ccccc4Cl)c4cc(Cl)ccc43)c(C)o2)cc1OC | / | -3.2 | 7.0 | / | /
O=c1c2ccccc2nc(/C=C/c2ccccc2O)n1-c1ccc(Br)cc1 | / | 1.8 | 0.1 | / | /
CC1=CC(=O)C2=C(C)CC(O)C3C(C)C(=O)OC3C12 (stereo not drawn) | 35.2* | 3.5 | 0.1 | 2.8 | 2.0
CC(=O)N1CCC2(CC1)CC(=O)c1cc(OCC(=O)N3CCN(C)CC3)ccc1O2 | -3.9 | -3.4 | 0.1 | -5.3 | -0.9
COc1ccc(CCN)cc1O | / | / | / | -17.1 | 4.1
COc1cc(CN2CC=C(c3ccc(F)cc3)CC2)cc(OC)c1 | 81.1* | -29.7 | 0.5 | -2.4 | -1.9
CC(C)Oc1ccc(CCN)cc1Cl | 7.8 | -6.2 | 1.1 | -14.1 | 0.7
Cn1c(=O)n(C)c2cc(CNCCc3ccccc3F)ccc21 | / | -7.8 | 2.1 | / | /
CCc1ccc(-n2nc(C)c3c2NC(=O)CSC3c2ccc(C(=O)OC)cc2)cc1 (stereo not drawn) | / | -2.0 | -1.3 | / | /
CCOC(=O)C1CCCN(c2ccc([N+](=O)[O-])c3nonc23)C1 (stereo not drawn) | 51.7* | -7.6 | 134.7* | -14.8 | 4.3
O=C1NC(=O)[C@]2(Cc3ccccc3N3CCN(c4ccccc4)CC32)C(=O)N1Cc1ccccc1 (stereo partly drawn) | 39.8* | -18.0 | 34.7* | 8.8 | ?
